The supplement of paper PMC10849652
The full data set covers some 7,900 targets. This sample favours those with a hit. About 0.6% of all pairs of compound and target were hits. A number with no mark means an inactive call.

How the values were obtained:
Test in all cases: log2 fold change, soluble protein after heating vs DMSO (PISA); higher = thermal stabilisation; K562 cells, 10 uM, 30 min; active = over 0.2 and 3.5 SD of the protein, either way, in both replicates (recomputed)
[1] = compound: COC1=CC=C(C=C1)CN2C=CC3=C2C=C(C=C3)C(=O)NO
Outline: (§1)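 For each measurement, 10 μM compound was applied for 30 min to K562 cells at 2×10^6 cells/mL. Aliquots were heated for 3 min across 48°C-58°C, pooled, and extracted in PBS with 0.5% NP-40 at 4°C; the supernatant after 21,000xg for 90 min was soluble protein. This was quantified by TMTpro 16plex LC-MS/MS with channel sums equalised, and thermal stability was reported relative to control samples from duplicates, on a log2 fold-change scale.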

filanesib = compound: CON(C)C(=O)N1N=C(c2cc(F)ccc2F)S[C@@]1(CCCN)c1ccccc1 [filanesib]
Outline: as §1

zotarolimus = compound: CO[C@H]1C[C@@H]2CC[C@@H](C)[C@@](O)(O2)C(=O)C(=O)N2CCCC[C@H]2C(=O)O[C@H]([C@H](C)C[C@@H]2CC[C@H](n3cnnn3)[C@H](OC)C2)CC(=O)[C@H](C)/C=C(\C)[C@@H](O)[C@@H](OC)C(=O)[C@H](C)C[C@H](C)/C=C/C=C/C=C/1C [zotarolimus]
Outline: as §1

idasanutlin = compound: COc1cc(C(=O)O)ccc1NC(=O)[C@@H]1N[C@@H](CC(C)(C)C)[C@](C#N)(c2ccc(Cl)cc2F)[C@H]1c1cccc(Cl)c1F [idasanutlin]
Outline: as §1

alisertib = compound: COc1cc(Nc2ncc3c(n2)-c2ccc(Cl)cc2C(c2c(F)cccc2OC)=NC3)ccc1C(=O)O [alisertib]
Outline: as §1

[2] = compound: COc1cc2nc(-c3cc(F)ccc3O)nc(N[C@@H]3CNC[C@H]3C(C)(C)O)c2cc1OC
Outline: as §1

gefitinib = compound: COc1cc2ncnc(Nc3ccc(F)c(Cl)c3)c2cc1OCCCN1CCOCC1 [gefitinib]
Outline: as §1

[3] = compound: COc1cccc2cc(-c3nc([C@H]4CC[C@H](C(=O)O)CC4)n4ncnc(N)c34)[nH]c12
Outline: as §1

lapatinib = compound: CS(=O)(=O)CCNCc1ccc(-c2ccc3ncnc(Nc4ccc(OCc5cccc(F)c5)c(Cl)c4)c3c2)o1 [lapatinib]
Outline: as §1

pictilisib = compound: CS(=O)(=O)N1CCN(Cc2cc3nc(-c4cccc5[nH]ncc45)nc(N4CCOCC4)c3s2)CC1 [pictilisib]
Outline: as §1

[4] = compound: CS(=O)(=O)c1ccc(-c2cnc(N)c(C(=O)Nc3ccccc3)n2)cc1
Outline: as §1

crizotinib = compound: C[C@@H](Oc1cc(-c2cnn(C3CCNCC3)c2)cnc1N)c1c(Cl)ccc(F)c1Cl [crizotinib]
Outline: as §1

[5] = compound: C[C@@H]1COCCN1C2=NC(=NC(=C2)C3(CC3)S(=O)(=O)C)C4=C5C=CNC5=CC=C4
Outline: as §1

[6] = compound: C[C@H](C1=CC=C(C=C1)C(=O)NC2=C3C=CNC3=NC=C2)N
Outline: as §1

duvelisib = compound: C[C@H](Nc1ncnc2nc[nH]c12)c1cc2cccc(Cl)c2c(=O)n1-c1ccccc1 [duvelisib]
Outline: as §1

gandotinib = compound: Cc1cc(Nc2cc(CN3CCOCC3)c3nc(C)c(Cc4ccc(Cl)cc4F)n3n2)n[nH]1 [gandotinib]
Outline: as §1

tozasertib = compound: Cc1cc(Nc2cc(N3CCN(C)CC3)nc(Sc3ccc(NC(=O)C4CC4)cc3)n2)n[nH]1 [tozasertib]
Outline: as §1

[7] = compound: Cc1cc(SCc2sc(-c3ccc(C(F)(F)F)cc3)nc2C)ccc1OCC(=O)O
Outline: as §1

doramapimod = compound: Cc1ccc(-n2nc(C(C)(C)C)cc2NC(=O)Nc2ccc(OCCN3CCOCC3)c3ccccc23)cc1 [doramapimod]
Outline: as §1

ispinesib = compound: Cc1ccc(C(=O)N(CCCN)[C@@H](c2nc3cc(Cl)ccc3c(=O)n2Cc2ccccc2)C(C)C)cc1 [ispinesib]
Outline: as §1

Chain of UniProt O15347 (O15347 whole entry, looked up): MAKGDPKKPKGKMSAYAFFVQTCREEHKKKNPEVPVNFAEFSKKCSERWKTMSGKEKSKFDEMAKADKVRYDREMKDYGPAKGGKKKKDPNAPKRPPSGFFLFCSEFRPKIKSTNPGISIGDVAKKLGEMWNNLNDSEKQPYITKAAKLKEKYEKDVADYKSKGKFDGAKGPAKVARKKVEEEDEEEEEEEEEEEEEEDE
Chain of UniProt O15228 (O15228 whole entry, looked up): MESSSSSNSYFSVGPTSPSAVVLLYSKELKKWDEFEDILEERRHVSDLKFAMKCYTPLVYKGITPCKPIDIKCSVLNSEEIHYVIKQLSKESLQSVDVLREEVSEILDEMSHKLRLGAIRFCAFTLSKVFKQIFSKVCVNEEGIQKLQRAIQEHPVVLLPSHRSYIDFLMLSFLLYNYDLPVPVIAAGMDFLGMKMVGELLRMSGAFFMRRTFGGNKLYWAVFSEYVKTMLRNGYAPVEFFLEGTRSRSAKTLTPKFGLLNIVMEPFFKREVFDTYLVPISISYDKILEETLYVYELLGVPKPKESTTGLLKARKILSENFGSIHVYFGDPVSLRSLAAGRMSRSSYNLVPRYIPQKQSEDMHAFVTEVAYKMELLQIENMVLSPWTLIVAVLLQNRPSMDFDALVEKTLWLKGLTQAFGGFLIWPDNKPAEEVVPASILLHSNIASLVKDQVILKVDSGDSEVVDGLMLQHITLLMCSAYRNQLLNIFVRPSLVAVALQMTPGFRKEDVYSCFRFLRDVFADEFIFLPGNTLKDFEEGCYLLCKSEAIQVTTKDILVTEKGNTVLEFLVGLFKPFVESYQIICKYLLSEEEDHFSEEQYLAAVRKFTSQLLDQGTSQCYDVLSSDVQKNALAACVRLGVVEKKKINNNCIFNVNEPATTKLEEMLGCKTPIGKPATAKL
Chain of UniProt P31150 (P31150 whole entry, looked up): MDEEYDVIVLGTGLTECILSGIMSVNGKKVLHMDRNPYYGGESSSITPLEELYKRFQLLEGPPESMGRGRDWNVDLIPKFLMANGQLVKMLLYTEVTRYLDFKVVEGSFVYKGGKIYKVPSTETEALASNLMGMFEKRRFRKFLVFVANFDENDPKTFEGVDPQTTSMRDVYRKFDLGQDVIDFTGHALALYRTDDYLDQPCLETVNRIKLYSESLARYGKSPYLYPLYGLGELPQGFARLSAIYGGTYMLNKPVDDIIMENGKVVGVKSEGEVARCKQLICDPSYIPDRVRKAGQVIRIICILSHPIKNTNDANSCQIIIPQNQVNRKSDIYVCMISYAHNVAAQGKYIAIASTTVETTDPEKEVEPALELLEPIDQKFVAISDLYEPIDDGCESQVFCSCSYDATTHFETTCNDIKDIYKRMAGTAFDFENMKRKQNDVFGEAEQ
Chain of UniProt P36969 (P36969 whole entry, looked up): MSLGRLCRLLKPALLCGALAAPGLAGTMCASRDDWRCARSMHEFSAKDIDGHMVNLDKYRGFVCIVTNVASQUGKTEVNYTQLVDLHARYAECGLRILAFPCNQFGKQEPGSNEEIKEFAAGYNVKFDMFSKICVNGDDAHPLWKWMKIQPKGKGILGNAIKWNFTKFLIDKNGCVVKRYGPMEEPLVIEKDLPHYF
Chain of UniProt P39748 (P39748 whole entry, looked up): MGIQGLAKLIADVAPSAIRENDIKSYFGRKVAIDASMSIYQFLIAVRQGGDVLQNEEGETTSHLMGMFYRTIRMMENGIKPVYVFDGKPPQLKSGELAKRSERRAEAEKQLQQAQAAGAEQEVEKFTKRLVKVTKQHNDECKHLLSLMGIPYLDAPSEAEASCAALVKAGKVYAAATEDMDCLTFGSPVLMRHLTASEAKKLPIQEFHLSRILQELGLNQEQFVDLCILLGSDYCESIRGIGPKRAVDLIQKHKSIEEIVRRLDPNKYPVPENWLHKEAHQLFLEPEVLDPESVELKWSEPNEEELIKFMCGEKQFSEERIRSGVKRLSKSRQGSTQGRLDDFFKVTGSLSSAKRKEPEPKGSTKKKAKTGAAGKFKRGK
Chain of UniProt P40939 (P40939 whole entry, looked up): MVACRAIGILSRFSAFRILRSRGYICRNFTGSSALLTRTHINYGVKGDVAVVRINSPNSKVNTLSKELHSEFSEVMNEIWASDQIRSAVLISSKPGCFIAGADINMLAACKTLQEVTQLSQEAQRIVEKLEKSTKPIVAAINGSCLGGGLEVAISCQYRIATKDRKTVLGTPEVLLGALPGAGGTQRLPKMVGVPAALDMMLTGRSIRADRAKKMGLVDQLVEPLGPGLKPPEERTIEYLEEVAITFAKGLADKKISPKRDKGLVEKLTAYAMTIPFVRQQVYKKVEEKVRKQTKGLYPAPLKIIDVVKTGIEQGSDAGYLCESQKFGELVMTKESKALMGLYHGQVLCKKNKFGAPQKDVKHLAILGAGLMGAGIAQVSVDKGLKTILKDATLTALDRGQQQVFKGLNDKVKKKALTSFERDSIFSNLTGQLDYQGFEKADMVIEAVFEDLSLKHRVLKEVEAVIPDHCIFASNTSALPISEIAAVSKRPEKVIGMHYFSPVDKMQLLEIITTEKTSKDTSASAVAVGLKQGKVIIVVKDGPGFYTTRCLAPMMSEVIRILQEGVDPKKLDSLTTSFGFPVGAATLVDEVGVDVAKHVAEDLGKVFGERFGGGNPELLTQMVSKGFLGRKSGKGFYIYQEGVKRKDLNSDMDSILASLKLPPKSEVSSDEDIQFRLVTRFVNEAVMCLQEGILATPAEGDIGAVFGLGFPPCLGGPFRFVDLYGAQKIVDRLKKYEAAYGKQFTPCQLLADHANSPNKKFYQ
Chain of UniProt Q5JWF2 (Q5JWF2 whole entry, looked up): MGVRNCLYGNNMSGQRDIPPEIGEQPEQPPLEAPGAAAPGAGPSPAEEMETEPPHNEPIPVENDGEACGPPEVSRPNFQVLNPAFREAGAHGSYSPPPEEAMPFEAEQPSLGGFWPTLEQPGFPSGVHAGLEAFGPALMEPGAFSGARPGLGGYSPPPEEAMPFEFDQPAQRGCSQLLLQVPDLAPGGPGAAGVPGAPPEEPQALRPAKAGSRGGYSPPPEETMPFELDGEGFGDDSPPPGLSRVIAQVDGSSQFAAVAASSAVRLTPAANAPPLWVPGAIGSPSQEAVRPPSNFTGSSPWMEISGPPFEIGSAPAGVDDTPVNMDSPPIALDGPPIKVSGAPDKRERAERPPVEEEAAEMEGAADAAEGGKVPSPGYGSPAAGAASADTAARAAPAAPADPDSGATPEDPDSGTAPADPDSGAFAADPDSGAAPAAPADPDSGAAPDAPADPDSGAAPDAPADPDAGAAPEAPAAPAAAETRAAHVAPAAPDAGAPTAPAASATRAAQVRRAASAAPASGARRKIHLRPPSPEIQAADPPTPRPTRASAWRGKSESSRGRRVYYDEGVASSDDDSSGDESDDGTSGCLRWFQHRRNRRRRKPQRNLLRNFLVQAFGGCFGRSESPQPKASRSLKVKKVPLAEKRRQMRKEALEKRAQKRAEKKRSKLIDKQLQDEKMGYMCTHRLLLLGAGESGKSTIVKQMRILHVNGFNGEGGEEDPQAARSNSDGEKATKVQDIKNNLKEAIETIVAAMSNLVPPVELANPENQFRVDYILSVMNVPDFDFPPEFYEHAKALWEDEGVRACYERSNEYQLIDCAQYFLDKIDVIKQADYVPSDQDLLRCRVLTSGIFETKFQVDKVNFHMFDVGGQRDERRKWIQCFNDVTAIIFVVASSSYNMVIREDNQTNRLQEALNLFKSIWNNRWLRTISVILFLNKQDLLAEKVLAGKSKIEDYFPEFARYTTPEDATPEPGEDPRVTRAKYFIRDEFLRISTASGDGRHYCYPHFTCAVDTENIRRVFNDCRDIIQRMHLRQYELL

| Target | log2 fold change [1] | log2 fold change (filanesib) | log2 fold change (zotarolimus) | log2 fold change (idasanutlin) | log2 fold change (alisertib) | log2 fold change [2] | log2 fold change (gefitinib) | log2 fold change [3] | log2 fold change (lapatinib) | log2 fold change (pictilisib) | log2 fold change [4] | log2 fold change (crizotinib) | log2 fold change [5] | log2 fold change [6] | log2 fold change (duvelisib) | log2 fold change (gandotinib) | log2 fold change (tozasertib) | log2 fold change [7] | log2 fold change (doramapimod) | log2 fold change (ispinesib) |
| --- | --- | --- | --- | --- | --- | --- | --- | --- | --- | --- | --- | --- | --- | --- | --- | --- | --- | --- | --- | --- |
| GNAS (UniProt Q5JWF2) | -0.048 | 0 | -0.03 | -0.048 | -0.09 | 0.052 | 0.108 | -0.077 | 0.02 | 0.051 | 0.049 | 0.047 | 0.039 | -0.031 | 0.07 | -0.034 | -0.026 | 0.003 | 0.007 | -0.141 |
| HADHA (UniProt P40939) | 0.267 | 0.082 | 0.081 | -0.321 | -0.035 | 0.155 | 0.209 | -0.088 | 0.148 | 0.425 | -0.058 | 0.079 | 0.068 | -0.017 | 0.201 | 0.086 | -0.154 | 0.154 | 0.176 | 0.171 |
| FEN1 (UniProt P39748) | 0.06 | -0.215 | 0.027 | -0.099 | 0.019 | 0.039 | -0.029 | 0.096 | -0.098 | -0.005 | 0.018 | -0.488 (active) | 0.367 | -0.018 | 0.07 | -0.162 | -0.024 | 0.177 | -0.065 | -0.126 |
| GDI1 (UniProt P31150) | -0.073 | -0.043 | 0.01 | -0.056 | -0.067 | 0.045 | -0.011 | 0.037 | -0.032 | -0.006 | 0.018 | 0.026 | 0.061 | -0.054 | 0.014 | -0.049 | 0.004 | -0.009 | -0.027 | 0.084 |
| HMGB3 (UniProt O15347) | 0.037 | -0.001 | 0.012 | 0.045 | -0.064 | -0.031 | -0.033 | 0 | 0.062 | -0.044 | 0.045 | 0.026 | -0.018 | -0.071 | 0.01 | 0.01 | 0.029 | -0.001 | 0.002 | 0.1 |
| GNPAT (UniProt O15228) | 0.008 | -0.054 | 0.064 | -0.05 | -0.038 | -0.022 | 0.03 | 0 | 0.061 | 0.148 | 0.029 | -0.071 | 0.087 | -0.088 | 0.021 | -0.076 | -0.002 | 0.06 | 0.034 | -0.006 |
| GOPC (UniProt Q9HD26) | -0.059 | 0.259 | 0.329 | 0.007 | -0.026 | 0.668 (active) | 0.137 | -0.146 | 0.15 | 0.08 | 0.218 | 0.293 | -0.043 | 0.294 | -0.003 | 0.101 | 0.144 | 0.091 | 0.061 | 0.038 |
| GPX4 (UniProt P36969) | -0.035 | -0.011 | -0.248 (active) | 0.032 | -0.02 | 0.003 | -0.004 | 0.076 | -0.036 | -0.034 | 0.014 | 0.079 | 0.011 | -0.072 | 0.055 | 0.013 | 0.023 | -0.017 | -0.039 | 0.213 |
